# Assay outcomes deposited in PubChem BioAssay by several laboratories.
# Sampled rows, rich in hits. Any-hit rate of the full collection: about 4.7%.
# PLK1 PBD inh: Plk1 polo box domain binding inhibitors, primary screen, biochemical, fluorescence polarization; Serine/threonine-protein kinase PLK1 (Homo sapiens), P53350; Plk1 PBD phosphopeptide binding; inhibition, %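 (tested at about 20 µM)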; 0.13% of 97,000 active; AID 693, 2007; in the data active means inhibition above about 34%, passing the limit was not always enough
# Target sequence (P53350 whole entry, looked up, the tested form may be a part): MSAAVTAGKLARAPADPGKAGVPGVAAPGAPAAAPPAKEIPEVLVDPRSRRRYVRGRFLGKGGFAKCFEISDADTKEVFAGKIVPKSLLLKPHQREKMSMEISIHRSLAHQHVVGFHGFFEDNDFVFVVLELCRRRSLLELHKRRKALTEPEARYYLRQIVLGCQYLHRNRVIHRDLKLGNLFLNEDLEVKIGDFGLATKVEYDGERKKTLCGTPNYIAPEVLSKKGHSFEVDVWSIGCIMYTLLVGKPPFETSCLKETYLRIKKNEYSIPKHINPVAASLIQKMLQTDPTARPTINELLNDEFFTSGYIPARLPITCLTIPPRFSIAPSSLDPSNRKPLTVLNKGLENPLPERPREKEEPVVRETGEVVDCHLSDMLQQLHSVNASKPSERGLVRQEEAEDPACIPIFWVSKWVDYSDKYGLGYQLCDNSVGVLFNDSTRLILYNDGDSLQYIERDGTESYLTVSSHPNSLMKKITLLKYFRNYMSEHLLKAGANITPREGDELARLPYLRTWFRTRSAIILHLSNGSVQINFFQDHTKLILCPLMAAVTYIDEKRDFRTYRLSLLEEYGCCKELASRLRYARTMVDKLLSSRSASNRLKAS
# DAT uptake mod: changed hDAT dopamine uptake under cocaine IC80, either direction, primary screen, cocaine antagonist project, cell-based, LLC-PK1 hDAT, [14C]-dopamine uptake, MLSMR; 1.3% of 110,000 active; B-score at 10 µM; LLC-PK1 hDAT cells, [14C]-dopamine uptake with cocaine IC80; actives deviate in either direction;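 active means Z score or B-score, a plate-position-corrected score, falls beyond the plate's 99.7% confidence bounds, in either direction; inactive means both scores lie inside the 99.7% bounds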;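 further: scored against the spread of the other compound wells on the same plate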
# Cav32 inh: Cav3.2 calcium influx blockers – cell-based, Fluo-4 calcium fluorescence, FDSS, MLSMR library, primary screen; Voltage-dependent T-type calcium channel subunit alpha-1H (Homo sapiens), O95180; Cav3.2-expressing cells; active compounds read low; B-score at 10 µM; 4% of 100,000 active;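 active means single-dose well whose peak fluorescence ratio is a statistical outlier from its plate by either plate-standardised score or position-corrected B-score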
# PTK2B oligo ant: antagonists of Pyk2 self-association, primary screen, Q293 cells, FERM NanoBiT luminescence, HTS. Protein-tyrosine kinase 2-beta (Homo sapiens), Q14289. active compounds read low. z-score (the deposit names both 25 µM and 10 µM). 0.83% of 99,000 active. AID 1347419, 2020;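 active means Z-score of -3 or lower, scaled per plate to the spread of control and sample wells; inactive means z-score above -3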;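 further: negative z-score means lost luminescence so less FERM oligomerization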
# sdo1 growth: growth rescue of sdo1-depleted yeast, primary screen, S. cerevisiae, bone marrow failure model. S. cerevisiae sdo1-depleted JHY4D growth rescue, OD600 30 h; active compounds read high; pdr5 snq2 efflux-pump mutant strain. z-score at 10 µM. 0.21% of 140,000 active;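 active means z-score above 3 at both the 24 hr and the 30 hr optical density reads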;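 further: z-score against mean and SD of all compound wells on the same plate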
# PLK1 kinase inh: human PLK1 kinase inhibitors, primary screen, biochemical, TR-FRET. recombinant PLK1 kinase, TR-FRET peptide phosphorylation. inhibition, % at 10 µM. 0.53% of 97,000 active. AID 619, 2007;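 active means inhibition of 50% or more in the single-concentration screen; inactive means inhibition below 50%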;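 further: 0% = DMSO max control and 100% = H-89 dihydrochloride min control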
# Numbers without * were called inactive; / = no result given; [ ] = another dose, or the depositor's remark.
SMILES,PLK1 PBD inh,DAT uptake mod,Cav32 inh,PTK2B oligo ant,sdo1 growth,PLK1 kinase inh
CC(=O)N1CCN(c2ccc(NC(=O)c3ccc4c(c3)OCCO4)cc2)CC1,3.6,-0.0529,-1.85,-0.06,1.36,-7.5
Cc1c(O)nc(SCC(=O)Nc2ccc3c4c(cccc24)CC3)n(-c2ccc(F)cc2)c1=O,/,/,/,/,0.72,/
CCN(C(=S)Nc1ccc(Oc2ccccc2)cc1)c1ccccc1,/,/,/,/,-0.8,/
CCCCOC(=O)Nc1ccccc1C(=O)N1CCCC1,/,/,/,/,0.15,/
COCCCNS(=O)(=O)c1ccc2c3c(cccc13)C(=O)S2,18.0,-0.48,-0.466,0.88,0.49,-10.5
Cc1nn(Cc2ccc(Cl)c(Cl)c2)c(C)c1NC(=O)c1cc(-c2ccco2)on1,/,-0.0291,-5.75*,-0.27,-2.6,/
O=C(CN1C(=O)c2ccccc2C1=O)Nc1cccc(S(=O)(=O)Nc2ccccc2Cl)c1,/,/,/,/,-0.45,/
O=C(Oc1ccccc1C(=O)Nc1ccccc1)c1ccccc1Br,/,/,/,/,-1.68,/
O=C(Nc1ccccc1)c1ccc(F)c(S(=O)(=O)N2CCOCC2)c1,/,0.67,/,0.84,-0.43,/
C/C(=N\N=c1/scc(C)n1Cc1ccco1)c1cccc([N+](=O)[O-])c1,/,/,/,/,-0.23,/
COc1ccccc1NC(=O)N1CCN(c2ccccn2)CC1,5.7,0.334,-1.87,/,1.09,62.1*
O=C(c1ccco1)N1CCN(c2nc(C3CC3)nc3c2nnn3Cc2ccccc2Cl)CC1,-9.7,0.15,-1.92,-0.91,-0.49,-9.4
CC(C)C(=O)N1CCN(c2ccc(NC(=O)c3ccc4c(c3)OCCO4)cc2Cl)CC1,0.3,0.291,-0.7,-3.56*,-0.81,12.5
CCN1CCN(C(=O)c2ccc3c(c2)N(Cc2ccc(F)cc2)C(=O)c2ccccc2S3=O)CC1 (stereo not given),-31.5,-0.017,-7.15*,/,0.57,-0.4
COc1ccc(CCCC(=O)NCc2ccccc2)cc1C,/,/,/,/,0.63,/
O=C(/C=C/c1c(Cl)cccc1Cl)N1CCN(c2ncccn2)CC1,-26.5,0.21,-4.3*,0.28,-0.92,-17.9
COc1ccc(C(c2nnnn2CC2CCCO2)N2CCN(c3cccc(C)c3C)CC2)cc1 (stereo not given),-5.7,0.679,-3.74*,-2.99,-1.42,-8.0
CCOC(=O)C1CCN(C(=O)c2oc3ccc(S(=O)(=O)N4CC(C)CC(C)C4)cc3c2C)CC1 (stereo not given),-15.0,0.654,-5.95*,-0.54,-0.81,-8.2
COc1ccc(Br)cc1/C=N/NC(=O)CNC(=O)/C=C/c1ccccc1,-24.4,0.761,-7.55*,-0.56,-0.89,-8.2
CN(C(=S)NC(=O)c1ccc(Br)o1)c1ccccc1,/,/,/,/,-0.18,/
CS(=O)(=O)N(Cc1ccccc1Cl)c1ccc(C(=O)NCc2ccccn2)cc1,/,/,/,/,0.24,/
CC(C)(C)c1ccc(-c2nnc(SCCC#N)n2C2CCCC2)cc1,22.9,-1.9,-4.43*,-0.64,-0.86,-4.4
Cc1cccc(N2CCN(C(=O)c3c(C)nn(Cc4ccccc4Cl)c3C)CC2)c1C,-4.6,-0.225,-5.48*,0.24,-1.57,-9.2
O=C(/C=C/c1cc([N+](=O)[O-])ccc1OC(F)F)NCc1ccc(F)cc1,9.9,0.232,-6.12*,-1.08,1.13,-6.7
O=C(Nc1nc(-c2cccs2)cs1)c1ccc(S(=O)(=O)N2CCCCC2)cc1,3.9,2.48,-6.09*,/,-1.44,-3.4
SMILES,PLK1 PBD inh,DAT uptake mod,Cav32 inh,PTK2B oligo ant,sdo1 growth,PLK1 kinase inh
O=C(NCCc1ccccc1)C1CCCN(S(=O)(=O)c2cccc3nonc23)C1 (stereo not given),-5.6,0.148,-0.494,0.1,0.38,-35.1
Cc1nn(-c2ccccc2)c(C)c1NC(=O)COc1ccc(Br)cc1Cl,/,/,/,/,-0.74,/
COc1ccc(OCCNS(=O)(=O)c2ccc3oc4ccccc4c3c2)cc1,-31.5,-0.664,-0.395,-0.67,-1.39,-12.2
Cc1ccccc1CN(c1ccc(C(=O)N2CCc3ccccc3C2)cc1)S(C)(=O)=O,-24.0,-3.16*,-2.79,-0.63,-1.34,-9.1
CSc1cccc(NC(=O)CN(Cc2ccc(Cl)cc2)S(C)(=O)=O)c1,40.9,0.229,-3.37*,-0.17,0.3,4.2
COCc1nc2ccccc2n1CCCOc1ccccc1,-21.9,-1.02,-1.06,0.44,-0.82,-11.8
CNC(=O)c1ccc(N(Cc2ccccc2C)S(C)(=O)=O)cc1,-6.3,0.535,1.05,1.6,0.59,-5.1
Nc1cc(-c2cccc(F)c2)nn1S(=O)(=O)c1cccc2nsnc12,/,0.175,-5.23*,/,-1.22,/
CN(/N=C/C=C/c1ccccc1)C1=NS(=O)(=O)c2ccccc21,/,/,/,/,0.18,/
O=C(Cn1nc(Cc2cccnc2)c2ccccc2c1=O)NCCCN1CCCC1=O,-11.5,-0.0674,-1.08,/,0.2,-8.5
Cc1cc(C)cc(N(CCC(=O)Nc2nnc(C)s2)S(=O)(=O)c2ccc(Cl)cc2)c1,/,/,/,/,0.45,/
CC(=O)N(C)c1ccc(NC(=O)c2ccc([N+](=O)[O-])cc2Cl)cc1,/,/,/,/,-0.29,/
CC1CCc2sc(C(=O)NCc3ccc(F)cc3)cc2C1 (stereo not given),-2.6,0.417,-1.98,-0.45,-1.37,-9.3
CCc1ccc2[nH]c(=O)c(C(c3nnnn3CCOC)N3CCN(c4ccc(F)cc4)CC3)cc2c1 (stereo not given),-29.2,1.13,-5.65*,0.37,0.07,-3.9
CCOC(=O)C1CCCN(C(=O)CN2C(=O)/C(=C/c3ccc(OC)cc3)Oc3ccccc32)C1 (stereo not given),/,/,/,/,-0.77,/
CCN(CC)c1ccc2cc(S(=O)(=O)c3ccc(Cl)cc3)c(=O)oc2c1,/,-0.252,-4.08*,/,-2.08,/
O=C(c1csc2c1CCCC2)N1CCN(c2cccc(C(F)(F)F)c2)CC1,-6.4,-1.11,-1.17,0.34,-1.25,1.4
c1ccc(C(c2nnnn2C2CCCC2)N2CCN(c3ccccc3)CC2)cc1 (stereo not given),-8.6,-0.289,-5.14*,-2.08,-1.89,-9.6
Cc1ccc(C(=O)Nc2ccccc2C(=O)N2CC3(C)CC2CC(C)(C)C3)cc1 (stereo not given),3.6,1.1,-5.93*,-0.53,-1.3,-8.1
CC(O)CNc1nc2ccccc2n1-c1ncnc2sc3c(c12)CCC3 (stereo not given),-2.1,2.83*,-6.42*,0.48,-1.27,-7.7
COc1ccc2cc(C(=O)Nc3ccc(Cl)cc3)sc(=O)c2c1OC,/,/,/,/,-0.48,/
COC(=O)CSc1nnc2n(C3CCCCC3)c(=O)c3c4c(sc3n12)CCCC4,-14.1,-0.00787,-3.86*,-1.41,-2.02,-14.7
CCOC(=O)c1c(NC(=O)c2ccccc2)sc2c(O)c(CN(CC)CC)ccc12,-15.4,2.41*,-0.143,-0.88,-0.85,-0.6
CCOc1ccccc1NC(=O)CSc1nnc(Cc2cccn2C)n1-c1ccc(F)cc1,-3.0,1.05,-9.29*,/,-1.09,-19.0
CCc1cc2c(=O)c(-c3cscn3)coc2c(CN(C)C)c1O,-0.6,0.933,0.347,-3.36*,0.42,-12.1
C/C(=N\NC(=O)C1CCCN(S(=O)(=O)c2ccccc2)C1)c1ccncc1 (stereo not given),10.9,-0.264,4.06*,-0.35,1.78,-7.6
O=C(NCc1cccc(Br)c1)C1CC(c2ccccc2C(F)(F)F)=NO1 (stereo not given),/,-0.119,-0.898,/,/,/
